Mcl1-Bid inh – Mcl-1/Bid interaction inhibition. inhibition, % at 21.7 µM. 220,000 compounds, 0.97% hits. TR-FRET Mcl-1/Bid-Dy647 peptide binding, 1536-well;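 active = compounds that cut the binding signal by more than half at the single screening dose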;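 note: His-tagged Mcl-1 with europium anti-His antibody binding Bid BH3 peptide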
Target sequence (Q07820 whole entry, looked up): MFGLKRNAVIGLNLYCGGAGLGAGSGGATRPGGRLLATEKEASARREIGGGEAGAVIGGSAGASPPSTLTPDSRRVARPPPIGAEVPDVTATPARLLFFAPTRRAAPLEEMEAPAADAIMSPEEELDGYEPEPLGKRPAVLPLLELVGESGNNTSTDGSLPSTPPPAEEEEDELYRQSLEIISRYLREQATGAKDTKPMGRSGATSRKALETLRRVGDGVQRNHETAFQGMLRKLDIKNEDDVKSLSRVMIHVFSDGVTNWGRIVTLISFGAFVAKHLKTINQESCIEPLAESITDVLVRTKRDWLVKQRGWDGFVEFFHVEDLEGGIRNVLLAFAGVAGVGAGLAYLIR
Bim-Mcl-1 – inhibitors of Bim-Mcl-1 interaction, human; Q07820; Bead-based flow cytometry, Bim peptide-Mcl-1 binding; inhibition, % at 10 µM; 190,000 compounds, 0.1% hits; in the data active = inhibition above about 40%
NCF1 inh – p47phox (human) inhibition. P14598. p47phox/p22phox peptide binding, fluorescence polarization, 2 h. inhibition, % at 24.7 µM. 220,000 compounds, 0.53% hits. AID 1274
eIF4E 4G PPI – inhibitors of eIF4E and eIF4G interaction in translation initiation. P63073+Q04637. AID 782. TR-FRET eIF4E-eIF4GI(517-606) binding, 2 h. 220,000 compounds, 0.37% hits. inhibition, % at 21.7 µM
Mcl1-Noxa inh – disrupts binding of human Mcl-1 to Noxa peptide; TR-FRET Mcl-1/Noxa peptide binding, 2 h; Q07820; inhibition, % at 21.7 µM; AID 1022; 220,000 compounds, 1.5% hits;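 active = compounds that cut the protein-peptide binding signal by more than 50% relative to plate controls in a single-dose test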;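 note: His-tagged Mcl-1 with rhodamine Noxa BH3 peptide and terbium anti-His antibody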
14-3-3 Bad PPI – disrupts binding of bovine 14-3-3 zeta to phospho-Bad peptide; TR-FRET 14-3-3zeta/Dy647-pBad peptide displacement, 1 h; inhibition, % at 21.7 µM; 220,000 compounds, 0.71% hits; AID 781;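 active = inhibition above about 70%, limit read from the data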
Target sequence (P63103 whole entry, looked up): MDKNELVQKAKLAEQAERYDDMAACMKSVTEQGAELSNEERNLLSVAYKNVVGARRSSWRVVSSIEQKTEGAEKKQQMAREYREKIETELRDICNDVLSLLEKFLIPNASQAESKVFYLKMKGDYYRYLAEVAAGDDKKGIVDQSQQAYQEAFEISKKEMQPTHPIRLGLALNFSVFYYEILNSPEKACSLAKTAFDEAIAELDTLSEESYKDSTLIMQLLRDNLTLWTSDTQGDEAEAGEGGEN
Large screens that a line does not name were inactive; ! = a repeat was not active; [ ] = remark or other dose. In the library only some 3.3% were active in any assay of this set; here they are far more common.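 Rule for the calls, unless noted: active = inhibition above about 30% (limit read from the data); inactive = the rest.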

COc1cc(/C=N/Nc2nnc3c(n2)[nH]c2ccccc23)ccc1O	Mcl1-Bid inh 90.0, Mcl1-Noxa inh 93.9, 14-3-3 Bad PPI 83.1[fluorescence artefact?]
O=S(=O)(NC1CCCCC1)c1ccc(N2CCOCC2)nc1	none (no result: Bim-Mcl-1)
CO/N=C/c1cccn1-c1nccc(OC)c1C#N	none
COc1ccc2nc(Nc3sc4c(c3C(N)=O)CCCC4)sc2c1	Mcl1-Noxa inh 100
Cc1[nH]c2ccccc2c1C(=O)C(=O)NCc1ccco1	none
O=c1ccc2[n+]([O-])c3ccc(O)cc3oc-2c1	Mcl1-Noxa inh 74 (no result: Bim-Mcl-1)
Cc1ccc(NC(=O)CN2CCc3ccccc3C2)cc1F	Mcl1-Bid inh 98 (no result: Bim-Mcl-1)
O=S(=O)(Cc1cc(Cl)nc(-c2ccncc2)n1)c1ccccc1	Mcl1-Noxa inh 81
O=C(CN1CCC(N2CCCCC2)CC1)N1CCCc2ccccc21	14-3-3 Bad PPI 86.9
CC1CCC(C(C)C)C(OC(=O)COC(=O)c2ccc(N)cc2)C1 (centres undefined)	eIF4E 4G PPI 54
CC1(C)C2CCC(C2)C1(C)NC(=O)CN1CCN(Cc2ccccc2)CC1 (centres undefined)	14-3-3 Bad PPI 72.3
CCCCNC(=S)NCCN1CCCCC1	none
COc1ccccc1Nc1n[nH]c(=S)s1	none
CC1CN(Cc2c(O)ccc3c2oc(=O)c2ccccc23)CC(C)O1 (centres undefined)	14-3-3 Bad PPI 83 (no result: Bim-Mcl-1)
N=c1c(C(=O)NCc2ccc(F)cc2)cc2c(=O)n3ccccc3nc2n1Cc1cccnc1	Mcl1-Noxa inh 75
NC(=O)c1cccn1-c1ncc(C(F)(F)F)cc1Cl	Mcl1-Bid inh 83
CCCC(=O)Nc1nc2ccc(OC)cc2s1	none
CCOC(=O)c1sc(NN=C(C(=O)OC)C(=O)OC)c(C(=O)OCC)c1C	none
Cc1ccc(-n2cnnn2)c2cccnc12	Mcl1-Bid inh 57.2
CCOC(=O)c1cnc2ccc(C)cc2c1NCCO	NCF1 inh 43
O=C(CSc1nnc(CNc2ccccc2)o1)N1CCc2ccccc21	eIF4E 4G PPI 36
Cc1nn(-c2ccccn2)c2c1C(=O)C(Br)CC2 (centres undefined)	Mcl1-Noxa inh 55
CN(C)C(=O)c1nc2ccccc2s1	none
Oc1ccc(-c2[nH]ncc2-c2cccc3cccnc23)c(O)c1	eIF4E 4G PPI 92
CCc1nnc(NC(=O)c2ccc(-c3cc(C(F)(F)F)ccc3Cl)o2)s1	none
O=S(=O)(Cc1cc(Cl)nc(-c2ccccc2)n1)c1ccccc1	none
CCCCOc1ccc(Cc2c(Cl)nc(SC)nc2N2CCOCC2)cc1	Bim-Mcl-1 45.0
O=C(Nc1nccs1)c1ccc(-c2ccc(Cl)cc2)o1	none
Nc1ccc(SCC(=O)Nc2cccc([N+](=O)[O-])c2)cc1	none
CC(=O)OCCNc1cc(N2CCN(C)CC2)c2noc3c2c1C(=O)c1ccccc1-3	NCF1 inh 62
CN(C)c1ccc(C(c2ccc(N(C)C)cc2)c2ccc([N+](=O)[O-])cc2)cc1	NCF1 inh 37 (no result: Bim-Mcl-1)
COc1ccccc1CNC(=O)Nc1cccs1	none
O=C(COC(=O)c1cc(-c2ccco2)nc2ccccc12)NCc1ccccc1	none
CCOc1ccc(Nc2nc(N)nc(CSC(=S)N3CCOCC3)n2)cc1	NCF1 inh 125 (no result: Bim-Mcl-1)
O=C(Cc1cc(=O)[nH]c(=O)[nH]1)NCc1ccccc1	none
COc1ccc(/C=C2\SC(=O)N(CC(=O)NNC(=O)c3ccccc3O)C2=O)cc1OC	Mcl1-Bid inh 60.0, NCF1 inh 34.4, Mcl1-Noxa inh 53.2
O=C1c2ccc3c4c(ccc(c24)C(=O)N1CCCCO)C(=O)N(CCCCO)C3=O	NCF1 inh 61.8, 14-3-3 Bad PPI 95.7
O=C(Nc1nc2ccccc2[nH]1)c1ccc(Cl)c([N+](=O)[O-])c1	Mcl1-Noxa inh 82
O=C(CNS(=O)(=O)c1ccccc1)Nc1ccc2c(c1)OCO2	none
COc1ccc2[nH]c(C)cc(=O)c2c1	none
Cc1cc(OCc2nnc(SC(C)C(=O)O)n2Cc2ccccc2)ccc1Cl (centres undefined)	none
O=c1cc(CSc2ccccn2)c2ccccc2[nH]1	14-3-3 Bad PPI 81[fluorescence artefact?]
O=[N+]([O-])c1cc(S(=O)(=O)N2CCCCC2)ccc1NCCCN1CCOCC1	Mcl1-Noxa inh 54
CCN(CC)c1ccc(/C=C2/C(=O)ON=C2C)cc1	none
CS(=O)(=O)N1CCN(c2ccc([N+](=O)[O-])c(NCCN3CCOCC3)c2)CC1	NCF1 inh 144
Fc1ccccc1COc1ccc2ccccc2c1CNc1nn[nH]n1	none
COC(=O)c1cc(O)cc(OC)c1Oc1cc(C)cc(O)c1C(=O)O	Mcl1-Noxa inh 85 (no result: Bim-Mcl-1)
O=C1/C(=C\c2ccco2)CCC/C1=C\c1ccco1	none
CCn1cnc2sc(C(=O)N3CCN(Cc4ccc5c(c4)OCO5)CC3)c(C)c2c1=O	NCF1 inh 85
CCOC(=O)C1CCCN(CC(=O)NC2CC2)C1 (centres undefined)	14-3-3 Bad PPI 77
Cc1cc(NC(=O)c2cc(C3CC3)on2)no1	none
O=C1C(C=NCc2cccnc2)=C(O)c2ccccc21	none
CC(OC(=O)c1ccc(-c2ccc([N+](=O)[O-])cc2)o1)C(=O)NC(N)=O (centres undefined)	none (no result: Bim-Mcl-1)
Cc1cccc(CN2CCN(C(=O)CCc3nnc(C4CCCCC4)o3)CC2)c1	none
Cc1ccc(S(=O)(=O)ON2C(=O)c3ccccc3C2=O)c(C)c1	Mcl1-Noxa inh 71
Cc1ccc(S(=O)(=O)N2CCN(c3ccccc3)CC2)cc1C(N)=O	none
COc1ccccc1-c1cc(C(=O)Nc2sc3c(c2C#N)CCC(C)C3)c2ccccc2n1 (centres undefined)	none
CCN(CC)S(=O)(=O)c1cccc(C(=O)N[C@H](C(=O)O)C(C)C)c1	NCF1 inh 91.6
O=C(CN1CCN(c2ccc(O)cc2)CC1)NC(=O)NCc1ccco1	Mcl1-Noxa inh 52
Cc1ccc(C(C(=O)NCc2ccco2)N(Cc2ccco2)C(=O)CNC(=O)c2ccco2)cc1 (centres undefined)	NCF1 inh 67
CCOCCCn1c(C)nc2c(c1=O)c1nc3ccccc3nc1n2CCC1=CCCCC1	Mcl1-Bid inh 65.9
O=C(CN1C(=O)C2C3c4ccccc4C(c4ccccc43)C2C1=O)Nc1cccc(C(=O)O)c1 (centres undefined)	none
O=C(/C=C/c1ccc(Cl)c([N+](=O)[O-])c1)Nc1ccc(N2CCCC2)cc1	Mcl1-Noxa inh 75.0
COC(=O)/C=C1\OC(c2ccccc2)=CC1=O	Mcl1-Noxa inh 66
Nc1cnc(Nc2ccc(Br)cc2)nc1N	none (no result: Bim-Mcl-1)

Compound activity deposited in PubChem by several laboratories.
